Shn3 inh set2: Schnurri-3 reporter inhibition in Clone20 osteoblasts | Clone20 osteoblast Shn3 3'UTR firefly luciferase, 24 h | inhibition, % at 12.5 µM | actives 0.52% (n = 360,000) | AID 588674;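 active means mean inhibition of at least 75% with every replicate also reaching 75%; inconclusive means mean inhibition at least 75% but some replicate below; inactive means mean inhibition below 75%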
KKLEB cytotox: CF airway cell cytotoxicity counter-screen | KKLEB CF airway cells viability, ATPlite luminescence, overnight; hits give low values; cells stimulated with P. aeruginosa culture filtrate | activity change (cytotoxicity), % at 5 µM | actives 0.36% (n = 360,000) | AID 602141;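 active means corrected activity change at or below -50% at 5 µM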
CF NFkB inh: inhibitors of cystic fibrosis induced NF-kB. KKLEB NF-kB-GFP reporter, PAF-induced, GFP fluorescence overnight. inhibition, % at 5 µM. actives 0.86% (n = 360,000). AID 588850;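 active means at least 50% inhibition at 5 µM, scaled per plate between neutral and stimulator controls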;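 further: PAF is a Pseudomonas aeruginosa culture filtrate used as stimulus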
TRPM1 prom inh: MITF TRPM1 promoter inhibition in SK-MEL-5 cells | SK-MEL-5 TRPM1 promoter luciferase, 24 h | AID 488899 | actives 0.83% (n = 330,000) | inhibition, % at 12.5 µM;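 active means mean inhibition across replicates of 60% or more, whatever share of single replicates reaches that level; inconclusive means some that reach 60%, reason not given; inactive means mean inhibition across replicates below 60%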
Peg3 prom inh: Peg3 promoter activity inhibition; actives 1.7% (n = 360,000); AID 588405; inhibition, % at 20 µM; HeLa PEG-Prom luciferase reporter, luminescence, overnight;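 active means inhibition of at least 50% at 20 µM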
HIF-2a inh: inhibitors of HIF-2a | 786-0 RCC cells HIF-2a reporter, luciferase luminescence, overnight | inhibition, % at 18.8 µM | actives 0.72% (n = 360,000);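 active means inhibition of the luminescence signal of 40% or more relative to plate controls, in a single-dose primary screen at 18.75 µM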
Numbers stand for hits; n = inactive; u = inconclusive; x = not tested or not shown. An excerpt weighted towards active compounds, which were near 2.7% of everything screened.

SMILES | Shn3 inh set2 | KKLEB cytotox | CF NFkB inh | TRPM1 prom inh | Peg3 prom inh | HIF-2a inh
O=C(NN=Cc1c(O)ccc2ccccc12)C1CC1 | n | n | n | n | n | n
COc1cc2c(cc1CN1CCN(C(=O)c3cc(OC)c(OC)c(OC)c3)CC1)OCO2 | n | n | n | n | n | n
C=CC(=O)Nc1ccc(CN2C(=O)N(c3c(Cl)c(OC)cc(OC)c3Cl)Cc3cnc(NCCCCN(CC)CC)nc32)cc1 | n | n | n | n | 52.2 | n
CCOC(=O)c1cc2c(=O)n3ccccc3nc2n(C)c1=NC(=O)c1c(-c2c(F)cccc2Cl)noc1C | n | n | n | n | n | n
O=C(NC(=S)Nc1cc(-c2nc3ccccc3[nH]2)ccc1Cl)c1ccc2c(c1)OCO2 | n | n | n | n | 100.4 | n
COC(=O)C(NC(=O)c1ccccc1)c1ccccc1 (configuration not stated) | n | n | n | n | n | n
C[n+]1c2n(c3ccccc31)N=C(c1ccc(Cl)cc1)CS2 | n | n | n | 61 | n | n
CCN1C(=O)/C(=C\N(C)C)c2ccccc21 | n | n | n | n | n | n
Cc1ccc(CN2CCC(n3nccc3NC(=O)c3ccccc3C)CC2)o1 | n | n | n | n | n | n
C/C(=N\NC(=O)c1cc(C)nc2ccccc12)c1ccccn1 | 95 | n | n | 89 | n | n
COC(=O)c1ccc(N2CCN(C)CC2)c(NC(=O)c2sc3ccccc3c2Cl)c1 | n | n | n | n | 110 | n
CCOc1ccc(NC(=O)Cn2cncc2-c2ccc([N+](=O)[O-])cc2)cc1 | n | n | n | n | 81 | n
COc1cc(N(C(=O)Cc2cccs2)C(C(=O)NC2CCCCC2)c2ccc(C)cc2)ccc1-n1cnnn1 (configuration not stated) | n | -56 | 67 | n | n | n
Oc1ccc(C[C@@H]2CNCCN2CCc2cc(C(F)(F)F)cc(C(F)(F)F)c2)cc1 | n | n | n | n | 103 | n
Cc1sc2ncn(CC(=O)NCCCN3CC(C)CC(C)C3)c(=O)c2c1S(=O)(=O)N1CC(C)CC(C)C1 (configuration not stated) | n | n | n | n | n | n
CC(=O)N(C1=C(N)C(=O)c2ccccc2C1=O)c1ccccc1 | n | n | n | 65 | n | n
Cc1ccc(C)c(NC(=O)/C(C#N)=C/c2cn(CC(=O)NCc3ccco3)c3ccccc23)c1 | n | n | n | n | 51 | n
COc1ccc(N(CC(=O)NCCSCc2ccccc2C)S(=O)(=O)c2ccccc2)cc1 | n | n | n | n | n | n
CC(=O)N(C1=C(N2CCOCC2)C(=O)c2ccccc2C1=O)c1ccc(C(=O)O)cc1 | x | n | n | n | n | 64
O=C1CC(Sc2nnc(-c3ccccc3O)o2)C(=O)N1c1ccccc1 (configuration not stated) | 93 | n | n | n | n | n
COC(=O)c1ccc2c(=O)n(CCCCCC(=O)O)c(=O)[nH]c2c1 | n | n | n | n | n | n
Fc1cccc(/C=N/Nc2cc(N3CCOCC3)ncn2)c1 | n | n | n | n | n | n
CC(Nc1nc(N2CCNCC2)nc2ccccc12)c1ccccc1 (configuration not stated) | n | n | n | n | 102 | n
Cc1cc(C)c2[nH]c(C)c(CN3CCCCCC3)c(=O)c2c1 | n | n | n | n | n | n
c1cc(-c2cc3cc(N4CCOCC4)ccc3o2)cs1 | n | -70 | n | n | n | n
SMILES | Shn3 inh set2 | KKLEB cytotox | CF NFkB inh | TRPM1 prom inh | Peg3 prom inh | HIF-2a inh
O=C(O)c1cccc2c1/C(=N/Nc1ccc([N+](=O)[O-])cc1[N+](=O)[O-])c1ccccc1-2 | n | n | n | x | n | n
Cc1ccc([N+](=O)[O-])cc1-c1ccc(/C=N/NC(=O)c2cc3c(ccc4ccccc43)o2)o1 | n | n | n | n | n | n
COc1ccc(-c2cc(NC=O)c3ncc(-c4ccc(OC)c(OC)c4)n3c2)cc1OC | n | n | n | x | 58 | n
CC(C)(C)c1ccc(C(=O)NNc2cc(Cl)cc(Cl)c2)cc1 | n | n | n | n | n | n
COc1ccc(C2=Nn3c(nnc3-c3ccccn3)SC2)cc1OC | n | n | n | n | n | n
O=c1cc(NCCCO)c2ccccc2o1 | n | n | n | n | n | n
CC(C)C[C@H](N)c1nnc(S(=O)(=O)Cc2cccc(F)c2)o1 | n | n | n | n | 66.8 | n
Cc1ccc(C(=O)c2ccc(C)cc2)cc1 | n | n | n | n | n | n
O=C1/C(=C/c2ccncc2)SC(=S)N1C1CCS(=O)(=O)C1 (configuration not stated) | n | n | 64.8 | n | n | 40.7
COC(=O)c1cccc2c1-c1ccccc1/C2=N/O | n | n | 72.5 | n | n | n
Cc1ccc(-c2ccc3c(c2)O[C@H](CN(C)C(=O)Nc2ccc(C(F)(F)F)cc2)[C@H](C)CN([C@H](C)CO)S3(=O)=O)cc1 | n | n | n | x | n | n
C/C(=N\N(Cc1ccccc1)c1ccccc1)c1ccncc1 | n | -57 | 58 | n | n | n
CN=c1scc(-c2cccs2)n1/N=C/c1ccc(O)c(O)c1O | n | n | n | n | n | n
CCNC(=O)O/N=C1\CCCCC1c1ccc([N+](=O)[O-])cc1[N+](=O)[O-] (configuration not stated) | n | n | n | n | n | n
CN(C)CCN(Cc1ccco1)C(=O)c1cc2c(Cl)nc3ccccc3c2s1 | n | n | n | n | n | n
C#CCN(C[C@@H]1[C@@H](OC(=O)NCc2ccc(OC)c(OC)c2)[C@@H](OC(=O)NCc2ccc(OC)c(OC)c2)Cn2c(=O)ccc(=O)n21)S(=O)(=O)c1ccc(C)cc1 | n | n | n | x | n | n
O=C(NC1CCCC1)C(c1ccc(F)cc1)N(Cc1ccc(Cl)cc1)C(=O)CCl (configuration not stated) | n | n | n | n | 62 | n
COc1ccc2[nH]c(C(=O)N/N=C/c3ccccc3OC)cc2c1 | n | n | n | n | n | n
Clc1cc(Br)ccc1OCCCNCc1ccccc1 | n | n | n | n | 56 | n
CCOc1ccccc1NC(=O)c1ccc(C(=O)Nc2ccccc2OCC)nc1 | n | n | n | n | n | n
CS(=O)(=O)c1ccc(NC(=O)c2cccc(-n3cnnn3)c2)cc1 | n | n | n | n | n | n
COc1ccc2nc(NC(=O)c3ccc([N+](=O)[O-])o3)sc2c1 | n | n | 66 | n | n | n
Cc1ccc(-n2nnc(-c3nccs3)n2)cc1 | n | -52 | n | n | n | 51
O=C(Nc1ccc(N2CCOCC2)cc1)c1cc(-c2ccncc2)nc2ccccc12 | n | n | n | n | n | n
COc1ccccc1NC(=O)Nc1ccc(C(=O)N2CCCCC2)cc1 | x | n | n | n | n | n
Cc1cccc(NC(=O)/C(=C\c2ccc([N+](=O)[O-])o2)NC(=O)c2ccc(Cl)cc2)c1 | n | n | n | n | 56 | n
CCOC(=O)N1CCN(C(=O)C2CCN(C(=O)c3ccccc3C)CC2)CC1 | 93 | n | n | 74 | 107 | n
COc1cc(NC(=O)c2ccccc2)ccc1NC(=O)c1cc2ccccc2o1 | n | n | n | n | n | n
CCOC(=O)c1cccc(C(=O)Nc2nc3ccc(OC)cc3s2)n1 | n | -55 | n | n | n | n
CCOC(=O)/C=c1\s/c(=C\c2ccccc2C)c(=O)n1CC(=O)NCc1ccc2c(c1)OCO2 | n | -58.4 | n | n | n | n

Screening results from PubChem BioAssay.
